Assay results as given in PubChem BioAssay (EPA / NIEHS).
Where “and” joins values, the source holds several entries; their conditions need not be identical. Equal values may be shown once. Inconclusive results are not listed. The source holds several records for some structures; these can differ, active in one and inactive in another. Calls of active or inactive are those of the source. Rule for the calls: active = hit-call score of the fitted dose curve at least 0.9, where 1 is the maximum; inconclusive = response in the unintended direction; inactive = score below 0.9.

These molecules were tested against Cellular tumor antigen p53 (Homo sapiens) (UniProt P04637) (assay: TOX21_p53_BLA_p5_ratio: Tox21 HCT-116 p53 Agonism Beta-lactamase Assay, Ratio, Phase 5 (AID 2283599)).
Chain of Cellular tumor antigen p53 (Homo sapiens) (P04637 whole entry, looked up): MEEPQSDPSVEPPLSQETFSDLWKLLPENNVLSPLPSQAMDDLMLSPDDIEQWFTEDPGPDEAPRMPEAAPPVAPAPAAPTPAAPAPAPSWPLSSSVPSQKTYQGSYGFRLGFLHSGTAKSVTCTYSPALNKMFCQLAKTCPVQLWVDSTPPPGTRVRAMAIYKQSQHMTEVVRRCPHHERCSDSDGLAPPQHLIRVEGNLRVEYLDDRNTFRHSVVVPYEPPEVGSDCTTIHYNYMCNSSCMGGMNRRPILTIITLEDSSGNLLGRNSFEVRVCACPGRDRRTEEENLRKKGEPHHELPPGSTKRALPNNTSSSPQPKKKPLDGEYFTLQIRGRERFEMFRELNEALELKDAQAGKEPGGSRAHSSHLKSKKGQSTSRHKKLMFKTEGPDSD
Summary of the method: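 HCT-116 cells carrying a p53-inducible beta-lactamase reporter were seeded at 4000 cells/well and dosed after 5 h with compound in DMSO (217-fold dilution). After 16 h at 37C, CCF4-AM substrate was added for 2 h, and the 460/530 nm emission ratio was scored as gain-of-signal versus DMSO.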

SMILES | AC50 | outcome
CN1CCN(c2ccccc2/C=C2\SCCN(c3ccc(Cl)c(Cl)c3)C2=O)CC1 | 86 µM (active) | –
Oc1cccc(O)c1 | – | inactive
Oc1cc2ccccc2c2ccccc12 | 11.6 µM (active) | –
CC#C[C@]1(O)CC[C@H]2[C@@H]3CCC4=CC(=O)CCC4=C3[C@@H](c3ccc(N(C)C)cc3)C[C@@]21C | 72.6 µM (active) and 22 µM (active) | –
CCCCCCCC(=O)O | – | inactive
NC(=O)N1C(=O)C(C(=O)c2cc(Cl)cs2)c2cc(F)c(Cl)cc21 (stereo unspecified) | 7.17 µM (active) | –
COCC(C)O (stereo unspecified) | – | inactive
CCCCCCCCCCCCCC[N+](C)(C)C | 31.2 µM (active) and 16.1 µM (active) | inactive
CC1=C(/C=C/C(C)=C/C=C/C(C)=C/C(=O)O)C(C)(C)CCC1 | 86.9 µM (active) | inactive
O=C(O)Cc1cc(I)c(Oc2cc(I)c(O)c(I)c2)c(I)c1 | 30.6 µM (active) | –
COc1ccc([N+](=O)[O-])cc1N | – | inactive
NC(=O)N(O)[C@@H]1C=C[C@H](Oc2cccc(Oc3ccc(F)cc3)c2)C1 | – | inactive
OC1CCC(C2CCCCC2)CC1 (stereo unspecified) | – | inactive
CC(C)(C)CC(C)(C)c1ccc(O)c(-n2nc3ccccc3n2)c1 | – | inactive
CC(C)(C)c1ccc(O)c(C(C)(C)C)c1 | 57.1 µM (active) and 60.2 µM (active) | –
c1ccc2c(c1)Cc1ccccc1-2 | 87.3 µM (active) | inactive

SMILES | AC50 | outcome
COC(=O)CCCCC(=O)OC | – | inactive
CCCCCCCCC(=O)O | – | inactive
Cc1ccc(S(=O)(=O)O)c(C)c1 | – | inactive
c1ccc2cc3c(ccc4ccccc43)cc2c1 | – | inactive
O=c1c(-c2ccc(O)cc2)coc2cc(O)ccc12 | – | inactive
Nc1cccc2c(N)cccc12 | – | inactive
CCCOC(=O)c1ccc(O)cc1 | – | inactive
CC(O)C(=O)O (stereo unspecified) | – | inactive
CC[C@H](c1ccc(O)cc1)[C@@H](CC)c1ccc(O)cc1 | 67.1 µM (active) | inactive
CC(C)(C)c1cc(C(C)(C)C)c(O)c(C(C)(C)C)c1 | – | inactive
CCC(C)(C)C1CCC(O)CC1 (stereo unspecified) | – | inactive
CCc1ccc(CCOc2ccc(CC3SC(=O)NC3=O)cc2)nc1 (stereo unspecified) | – | inactive
OCCC(F)(F)C(F)(F)C(F)(F)C(F)(F)C(F)(F)C(F)(F)C(F)(F)C(F)(F)F | – | inactive
O=[N+]([O-])c1ccc(O)cc1 | – | inactive
CCCCC(CC)COC(=O)CCCCC(=O)OCC(CC)CCCC (stereo unspecified) | – | inactive
Cc1cc(CCN2CCN(c3nsc4ccccc34)CC2)cc2c1NC(=O)CC2(C)C | – | inactive
